{
  "source": "PubChem BioAssay (NCATS)",
  "note": "Values joined by “and” are separate entries in the source; they are usually repeats but may differ in a detail not shown here. Equal entries are not always repeated. Results filed as inconclusive are left out. Entries that show only a call come without a potency. Active and inactive are the calls of the source. Calls follow the shape of the dose curve; as a rule, active = well fitted inhibition curve with a large enough effect; inconclusive = small, poorly fitted or top-dose-only effect; inactive = no such curve, though single readings can be large or run the other way. Potency is read from the fitted curve at half-maximal effect.",
  "data": [
    {"test": "Primary qHTS for inhibitors of nuclear receptor binding SET domain protein 2 (NSD2) in an RCH-ACV wild type WT cells (2C) (AID 1645877); also: nearly all actives have a fitted effect of over 70% in size", "conditions": "RCH-ACV NSD2 WT (2C) viability, CellTiter-Glo, 72 h; series mostly up to 44.9 µM", "text": "Assay Provider: Jonathan D. Licht, MD\nUniversity of Florida College of Medicine, Gainesville, FL\nMutations in epigenetic regulators are common in relapsed pediatric acute lymphoblastic leukemia (ALL). Here, we uncovered the mechanism underlying the relapse of ALL driven by an activating mutation of the NSD2 histone methyltransferase (p.E1099K). […] Correction of this mutation restored glucocorticoid sensitivity. The transcriptional response to glucocorticoids was blocked in NSD2 mutant cells due to depressed glucocorticoid receptor (GR) levels and the failure of glucocorticoids to autoactivate GR expression. […] Pre-treatment of NSD2 p.E1099K cell lines and PDX samples with PRC2 inhibitors reversed glucocorticoid resistance in vitro and in vivo.\nHigh-throughput drug screening of isogenic RCH-ACV cell lines was performed at the National Center for Advancing Translational Science (NCATS), National Institutes of Health as previously described (1). Briefly, isogenic RCH-ACV NSD2 p.E1099K mutant (9B) and WT cells (2C) were plated at 500 cells/well in a 1536-well plate with a 72-hour incubation with compounds prior to addition of CellTiter-Glo to assess cell viability. NCATS libraries screened include: NPC, MIPE 5.0, Kinase and NPACT. To determine compound activity in the qHTS assay, the concentration-response data for each sample was plotted and modeled by a four-parameter logistic fit yielding IC50 and efficacy (maximal response) values. The area under the curve (AUC) of the dose-response curve ensures both efficacy (magnitude of cell killing) and potency (concentration that elicits cell killing) are accounted for in the analysis of activity.\n1. Tobie D Lee, Olivia W Lee, Kyle R Brimacombe, Lu Chen, Rajarshi Guha, Sabrina Lusvarghi, Bethilehem G Tebase, Carleen Klumpp-Thomas, Robert W Robey, Suresh V Ambudkar, Min Shen, Michael M Gottesman, Matthew D Hall. A High-Throughput Screen of a Library of Therapeutics Identifies Cytotoxic Substrates of P-glycoprotein. Mol Pharmacol. 2019, Nov;96(5):629-640.", "values": [
      {"smiles": "O=S1(=O)OC(c2ccc(O)cc2)(c2ccc(O)cc2)c2ccccc21", "Potency": "inactive"},
      {"smiles": "Nc1ncnc2c1ncn2[C@@H]1O[C@H](COP(=O)(O)O)[C@@H](O)[C@H]1O", "Potency": "inactive"},
      {"smiles": "O[C@@H]1CO[C@H]2[C@@H]1OC[C@@H]2O", "Potency": "inactive"},
      {"smiles": "CC(=O)N[C@@H](Cc1ccc(O)cc1)C(=O)O", "Potency": "inactive"},
      {"smiles": "O=C(/C=C/c1ccccc1)OCc1ccccc1", "Potency": "inactive"},
      {"smiles": "Cc1c(Cn2ccnc2)c2ccccc2n1CCC(=O)O", "Potency": "inactive"},
      {"smiles": "CC(C)(C)C(=O)OCOC(=O)[C@@H]1N2C(=O)[C@@H](NC(=O)[C@H](N)c3ccccc3)[C@H]2SC1(C)C", "Potency": "inactive"},
      {"smiles": "C[N+](C)(C)CC[N+]1(C)Cc2c(Cl)c(Cl)c(Cl)c(Cl)c2C1", "Potency": "inactive"},
      {"smiles": "CC(=O)Nc1cccc(O)c1", "Potency": "inactive"},
      {"smiles": "O=C(O)c1ccccc1OP(=O)(O)O", "Potency": "inactive"},
      {"smiles": "CN1C[C@@H]2C[C@H]1CN2c1cc2c(cc1F)c(=O)c(C(=O)O)cn2C1CC1", "Potency": "inactive"},
      {"smiles": "CC(C)NC[C@@H](O)COc1ccc(CC(N)=O)cc1", "Potency": "inactive"},
      {"smiles": "Cc1cc(OI)c(C(C)C)cc1-c1cc(C(C)C)c(OI)cc1C", "Potency": "inactive"},
      {"smiles": "CNCc1ccccc1", "Potency": "inactive"},
      {"smiles": "NS(=O)(=O)c1cc2c(cc1C(F)(F)F)NCNS2(=O)=O", "Potency": "inactive"},
      {"smiles": "CC(O)CCCCn1c(=O)c2c(ncn2C)n(C)c1=O", "note": "(stereo not given)", "Potency": "inactive"},
      {"smiles": "CN1CC(=O)NC1=N", "Potency": "inactive"},
      {"smiles": "Cc1cc(C)nc(NS(=O)(=O)c2ccc(N)cc2)n1", "Potency": "inactive"},
      {"smiles": "CC(CN(C)C)C(C)(O)Cc1ccc(Cl)cc1", "note": "(stereo not given)", "Potency": "inactive"},
      {"smiles": "CCOC(=O)OC(C)OC(=O)[C@@H]1N2C(=O)[C@@H](NC(=O)[C@H](N)c3ccccc3)[C@H]2SC1(C)C", "note": "(stereo not given in full)", "Potency": "inactive"},
      {"smiles": "CC(CSC(=O)c1ccccc1)C(=O)N1C[C@@H](Sc2ccccc2)C[C@H]1C(=O)O", "note": "(stereo not given in full)", "Potency": "inactive"},
      {"smiles": "C[N+]1(C)CCCC(OC(=O)C(O)(c2ccccc2)c2ccccc2)C1", "note": "(stereo not given)", "Potency": "inactive"},
      {"smiles": "Cc1cc(-n2nc3ccc(Cl)cc3n2)c(O)c(C(C)(C)C)c1", "Potency": "inactive"},
      {"smiles": "O=C(O)CCCc1ccccc1", "Potency": "inactive"},
      {"smiles": "NS(=O)(=O)c1cc(C2(O)NC(=O)c3ccccc32)ccc1Cl", "note": "(stereo not given)", "Potency": "inactive"},
      {"smiles": "O=C(O)c1ccc(OCCCOc2ccc(C(=O)O)cc2)cc1", "Potency": "inactive"},
      {"smiles": "CN1C(=O)CC(c2ccccc2)C1=O", "note": "(stereo not given)", "Potency": "inactive"},
      {"smiles": "FC(F)(F)C(Cl)Br", "note": "(stereo not given)", "Potency": "inactive"},
      {"smiles": "Cc1c(N(C)C)c(=O)n(-c2ccccc2)n1C", "Potency": "inactive"},
      {"smiles": "O=C1c2cccc(O)c2C(=O)c2c(O)cccc21", "Potency": "inactive"},
      {"smiles": "Cc1cccc(C)c1NC(=O)CC12CCCN1CCC2", "Potency": "inactive"},
      {"smiles": "CCCCC1(COC(=O)CCC(=O)O)C(=O)N(c2ccccc2)N(c2ccccc2)C1=O", "Potency": "inactive"},
      {"smiles": "O=C(CN1CCNCC1)NC1CCCCC1", "Potency": "inactive"},
      {"smiles": "CCN(CC)CCc1nc(-c2ccccc2)no1", "Potency": "inactive"},
      {"smiles": "COc1ccccc1OC(=O)Oc1ccccc1OC", "Potency": "inactive"},
      {"smiles": "NC(N)=NS(=O)(=O)c1ccc(N)cc1", "Potency": "inactive"},
      {"smiles": "CC(=O)OC[C@H]1O[C@@](COC(C)=O)(O[C@H]2O[C@H](COC(C)=O)[C@@H](OC(C)=O)[C@H](OC(C)=O)[C@H]2OC(C)=O)[C@@H](OC(C)=O)[C@@H]1OC(C)=O", "Potency": "inactive"},
      {"smiles": "O=c1[nH]c(=O)n([C@H]2C[C@H](O)[C@@H](CO)O2)cc1I", "Potency": "2.99 µM (active) and 662 nM (active)"},
      {"smiles": "CC(=O)Nc1ccccc1", "Potency": "inactive"},
      {"smiles": "c1ccc2[nH]ccc2c1", "Potency": "inactive"}
    ]}
  ]
}
